High-throughput results: PubChem BioAssay, National Center for Advancing Translational Sciences (NCATS)
Compounds with a hit are over-represented: about 8.1% of the library has one in this group of screens.
Epigenetic reg: epigenetic control regulation, reporter derepression; murine LDR cells, GFP reporter derepression, 30 h; Potency, µM (titrated, usually from 53.9 µM), without a hit: at the top dose GFP activation, hits mostly activators; actives 0.2% (n = 280,000); AID 1865; also: % of control where 0% means no effect; nearly all actives have a fitted effect of over 60% in size
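Reporter derepression read as number of fluorescent GFP-positive objects, 20-120 um in size, counted by laser-scanning cytometer. Mouse LDR line with an epigenetically silenced CMV-GFP locus; compound incubation 30 h, 37 C.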
Gal4-VP16 FLuc: Gal4-VP16 reporter inhibition counter-screen; Drosophila S2 Gal4-VP16 UAS-luciferase, luminescence, 20 h; Potency, µM (top dose mostly 53.6 µM), for inactives: at the top dose activity, negative = inhibition, most hits filed as inhibitors; actives 3.5% (n = 310,000); AID 2546;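 also: Gal4-VP16 expression switched on by copper sulfate through the metallothionein promoter; % is scaled to controls: 0 for no effect and ±100 for the full control effect; nearly all actives have a fitted effect of over 50% in size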
ClpP mod: qHTS Assay for Activators of ClpP | Potency, µM (series often up to 57.5 µM), inactives show top-dose activity change, negative = active | actives 1.9% (n = 340,000) | purified B. subtilis ClpP, FRET peptide cleavage, 20 min | AID 651965, 2013 | ATP-dependent Clp protease proteolytic subunit (Bacillus subtilis (strain 168)), P80244; active = well fitted falling curve with a large enough effect; inconclusive = small, poorly fitted or top-dose-only effect; inactive = no such curve, though single readings can be large or run the other way; also: the source files actives as falling curves though it sought activators and does not explain the sign; nearly all actives have a fitted effect of over 65% in size
Target sequence (P80244 whole entry, looked up): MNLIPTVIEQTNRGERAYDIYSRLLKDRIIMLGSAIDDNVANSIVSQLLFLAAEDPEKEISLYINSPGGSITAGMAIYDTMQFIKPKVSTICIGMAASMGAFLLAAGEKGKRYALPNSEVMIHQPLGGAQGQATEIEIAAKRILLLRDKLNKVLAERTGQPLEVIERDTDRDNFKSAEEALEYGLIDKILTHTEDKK
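Buffer: 100 mM Tris/HCl pH8, 100 mM KCl, 0.05% low protease BSA, 2.5% glycerol, 0.01% Tween-20. ClpP 10 microg/mL final; 20 min RT; delta FRET normalized to ADEP and DMSO controls.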
Sfp inh: inhibitors of Bacillus subtilis Sfp phosphopantetheinyl transferase | Potency, µM, for the others: largest response in the series, negative = inhibition, hits mostly inhibitors | Q9F4F7 | actives 3.5% (n = 310,000) | Biochemical Sfp PPTase activity, qHTS;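 also: the enzyme is Sfp with the accession as filed and its product quenches rhodamine fluorescence; 0% = enzyme reaction without inhibitor and -100% = no enzyme wells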
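Compounds were incubated with enzyme (final 15 nM) for 15 min at room temperature before substrate addition started the reaction. Fluorescence at 525 nm excitation, 598 nm emission was recorded immediately and after 30 minutes.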
PINK1 modulator: PINK1 expression modulation; PINK1 immunofluorescence, high-content cytometry, 24 h; Potency, µM (series often up to 76.6 µM), for the others: top-dose activation (PINK1 increase), most hits filed as activators; actives 0.2% (n = 410,000); active = well fitted activation curve with a large enough effect; inconclusive = small, poorly fitted or top-dose-only effect; cell line not stated here; also: % of control where 0% means no effect; nearly all actives have a fitted effect of over 65% in size
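Fluorescence from anti-PINK1 antibody, together with nuclear and cell stains, was scanned on a laser-scanning cytometer. Before staining, stable-line cells were incubated 24 hours with compounds at 5 concentrations; primary antibody 12 h at 10 degrees C.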
RORg inh: inhibitors of mouse ROR gamma transcriptional activity | Drosophila S2 Gal4-RORgamma UAS-luciferase reporter, 20 h | Potency, µM (highest dose often 53.6 µM), for inactives: at the highest dose activity change, negative = inhibition, hits mostly inhibitors | actives 5.4% (n = 310,000) | AID 2551; also: % is scaled to controls: 0 for no effect and ±100 for the full control effect; nearly all actives have a fitted effect of over 60% in size
Target sequence (P51450 whole entry, looked up, the tested form may be a part): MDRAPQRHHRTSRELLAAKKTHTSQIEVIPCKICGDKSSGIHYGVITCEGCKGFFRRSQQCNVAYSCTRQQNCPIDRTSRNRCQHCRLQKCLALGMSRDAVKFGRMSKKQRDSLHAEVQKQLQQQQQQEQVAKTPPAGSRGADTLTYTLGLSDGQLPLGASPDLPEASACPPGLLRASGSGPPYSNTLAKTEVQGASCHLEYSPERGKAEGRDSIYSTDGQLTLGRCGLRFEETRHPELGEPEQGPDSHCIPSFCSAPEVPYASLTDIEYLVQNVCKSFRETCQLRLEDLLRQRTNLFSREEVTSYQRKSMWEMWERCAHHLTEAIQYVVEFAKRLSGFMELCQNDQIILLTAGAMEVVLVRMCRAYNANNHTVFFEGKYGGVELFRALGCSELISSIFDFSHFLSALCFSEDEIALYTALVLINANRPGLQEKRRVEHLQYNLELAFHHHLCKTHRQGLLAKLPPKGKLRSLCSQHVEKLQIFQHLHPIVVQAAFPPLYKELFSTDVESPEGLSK
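Drosophila S2 cells stably expressing Gal4-DBD/mouse RORγ fusion under metallothionein promoter plus UAS-luciferase; compound 1 h, then 700 uM CuSO4 induction for 20 h at ambient temperature; inhibition read as reduced luminescence.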
Numbers without * were called inactive; ? = inconclusive; nt = not tested or not shown; ! = a repeat was not active; [ ] = remark or other dose. Unless noted, calls follow the shape of the dose curve; as a rule, active = well fitted curve in the direction sought with a large enough effect; inconclusive = small, poorly fitted or top-dose-only effect, or another doubt; inactive = no such curve, though single readings can be large; an effect the other way counts as inactive or inconclusive. Potency is read from the fitted curve at half-maximal effect.

SMILES	Epigenetic reg	Gal4-VP16 FLuc	ClpP mod	Sfp inh	PINK1 modulator	RORg inh
O=C(CSCc1ccccc1Cl)NNC(=S)Nc1ccccc1	-1%	-7%	0%	9%	?	16µM*
CCN(CCC(=O)Nc1cc(OC)cc(OC)c1)Cc1ccccc1	0%	-1%	-16%	45µM*	-3%	10%
COc1ccc(-c2cc3nc(C)c(CCC(=O)NC4CCCCC4)c(C)n3n2)c(OC)c1	-1%	nt	-5%	nt	1%	nt
CCOC(=O)Nc1nnc(/C=C/c2ccc(OC)cc2)s1	0%	-4%	13µM*	3%	-2%	-11%
Cc1ccc(-c2nc(=Nc3c(C)cc(C)cc3C)sn2-c2ccccc2)cc1	nt	nt	2%	nt	?	nt
COc1ccc2cc(CNc3ccc(OC)c(OC)c3)c(=O)n(CC(=O)Nc3ccc(C)cc3)c2c1	8%	nt	3%	nt	15%	nt
O=C1C2=CC[C@H]3C(=O)N(Cc4ccc5c(c4)OCO5)C(=O)[C@@H]3[C@@H]2[C@H](O)[C@@H]2O[C@H]12	10%[10.1 µM]	?	nt	-4%	nt	4.5µM*
COc1ccc(-c2nc3ccccc3n3c(-c4ccc(OC)cc4)c4c(=O)n(C)c(=O)n(C)c4c23)cc1	-1%	nt	-2%	nt	10%	nt
CSc1ncccc1C(=O)N1CCOc2ccc(C(C)(O)CCn3cccn3)cc2C1 (centres undefined)	nt	nt	nt	nt	-1%	nt
COc1ccc(OC)c(NC(=O)C(C)n2c(=O)cc(C)c3c(C)nn(-c4ccccc4)c32)c1 (centres undefined)	0%	nt	-3%	nt	0%	nt
CCCOC(=O)/C(=C\C=C\c1ccco1)NC(=O)c1ccccc1	?	0%	nt	50µM*	1%	8%
COc1ccc2c(c1)CC(C(=O)NCCc1ccc(S(N)(=O)=O)cc1)CO2 (centres undefined)	-2%	nt	1%	nt	0%	nt
COc1ccc(O)c(/C=N/NC(=O)CCC(=O)Nc2ccc(C)cc2)c1	nt	-17%	?	2%	1%	6.3µM*
CC(C)Cn1c(CCCNC(=O)c2ccc(F)cc2)nc2ccccc21	-1%	3%	1%	-1%	2%	-11%
CCOc1ccc(CNC(=O)Nc2ccc3c(c2)N(C)C(=O)c2ccccc2S3)cc1	?	nt	-5%	nt	2%	nt
Cc1c(C(=O)N2CCCC(C)C2)sc2ncnc(NCCN3CCCCC3)c12 (centres undefined)	nt	nt	nt	nt	1%	nt
CCCCC1(C)OC(=O)C(=Cc2ccc(-c3ccc(Cl)c(C(=O)O)c3)o2)C(=O)O1 (centres undefined)	0%	1%	nt	45µM*	3%	-30%
Cc1nc(SCC(=O)c2ccccc2)n[nH]1	4%	26%	0%	56µM*	-2%	-37%
O=C(Nc1cccc(C(F)(F)F)c1)C1CCN(S(=O)(=O)c2ccc(N3CCCC3=O)cc2)CC1	nt	13µM*	-3%	10%	4%	?
Cn1cc(/C=C2/SC(=O)N(c3ccccc3)C2=O)c2ccccc21	?	-3%	-1%	1%	7%	5%
O=[N+]([O-])c1ccc(O)c(-c2nc(-c3ccccc3)c(-c3cccs3)[nH]2)c1	-1%	11µM*	-2%	7%	?	-89%
CCCCn1c(SCC(=O)c2ccccc2)nc2c(sc3ccccc32)c1=O	0%	nt	-5%	nt	-1%	nt
Cc1oc(-c2ccccc2)cc1C(=O)Nc1ccc2ccccc2c1	4%	7%	-10%	89µM*	15%	-11%
C(=Nc1ccc(Nc2ccccc2)cc1)c1ccc2ccccc2c1	0%	13µM*	14µM*	45µM*	3%	?
CCN(CC)CC(=O)Nc1sc2c(c1C(=O)c1ccccc1OC)CCC2	3%	10µM*	?	-6%	5%	4µM*
SMILES	Epigenetic reg	Gal4-VP16 FLuc	ClpP mod	Sfp inh	PINK1 modulator	RORg inh
Cc1ccc2nc(-c3cccc(N)c3)oc2c1	4%	4%	14µM*	-1%	-2%[38.3 µM]	9%
CCOC(=O)C1(N(CC)CC)Sc2cc(C)ccc2NC1=O (centres undefined)	-1%	?	1%	10%	7%	8%
N#CC1=C2SCN(C3CCCCC3)CN2C(=O)CC1c1ccc(F)cc1 (centres undefined)	-1%	nt	-1%	nt	-1%	nt
CC1=C(C)CC(c2ccccc2)C(C(=O)c2ccccc2O)C1 (centres undefined)	1%[10.1 µM]	7%[10 µM]	nt	3%	nt	18%[10 µM]
COc1cn(CC(=O)Nc2ccc(F)cc2)c(CN2CCCCC2)cc1=O	-1%	nt	3%	nt	-1%	nt
COc1ccc(C(=O)Nc2nc3ccccc3s2)cc1	nt	?	-5%	-15%	3%	5µM*
CCCSc1ncc(Cl)c(C(=O)N2CCN(c3ccc(OC)cc3)CC2)n1	-1%	nt	1%	nt	0%	nt
CC(C)C(NS(C)(=O)=O)c1nnc2n1CCN(Cc1ccnc3ccccc13)CC2 (centres undefined)	nt	nt	nt	nt	0%	nt
N#CC(C#N)=C(N)CSc1cccc[n+]1[O-]	8.9µM*	-2%	nt	-8%	-1%	-1%
Cc1ccc(-c2nnn(CC(=O)Nc3ccc4nn(-c5ccccc5)nc4c3)n2)o1	0%	-4%	14µM*	-5%	6%	-13%
O=C(CCCc1nc2ccccc2s1)Nc1ccccc1	0%	-2%[10 µM]	nt	2%	0%	-15%
CCCn1c(C2CCCN2c2nc(C)cs2)nc2cc(Cl)c(Cl)cc21 (centres undefined)	nt	?	-4%	?	4%	?
CCCCCN1C=CC(=C2C(=O)c3ccccc3C2=O)C=C1	0%	1.3µM*	0%	10%	-1%	1.1µM*
CCOc1ccc2c(c1)c(=O)c(S(=O)(=O)c1ccc(C)cc1)cn2Cc1ccccc1Cl	-5%	nt	?	nt	0%	nt
COc1ccc(-n2ccn(CC(=O)NCc3ccc(C)cc3)c(=O)c2=O)cc1OC	1%	nt	-3%	nt	2%	nt
COc1ccc(C(=O)n2c(N)nc3ccccc32)cc1OC	nt	?	-13%	?	-1%	?
Cc1cc(NC(=O)c2ccc(F)cc2)n(CCOC(=O)c2ccc(F)cc2)n1	0%	-16%	-5%	4%	3%	?
S=c1[nH]c2cc3ccccc3cc2[nH]1	1%	?	2%	56µM*!	0%	?
O=C(CCCN1C(=O)/C(=C/c2cccs2)SC1=S)NNC(=O)c1ccncc1	-2%	-24%	nt	2%	20%	-20%
O=C(N/N=C/c1ccccn1)C1CC1	4%	10%	2%	79µM*	7%	15%
COc1cccc2c1C(=O)c1c(O)c3c(c(O)c1C2=O)C[C@](O)(C(=O)CO)C[C@H]3O[C@@H]1C[C@H](N)[C@H](O)[C@H](C)O1	?	7.1µM*	nt	4%	nt	1.1µM*
